# Screens deposited in PubChem by The Scripps Research Institute Molecular Screening Center.
# GPR151 ag: activates the human receptor GPR151. PathHunter beta-arrestin GPR151 cells, luminescence. activation, % at 11.2 µM. actives 1% (n = 650,000); in the data active = activation above about 4.9%;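 also: 0% = median of compound wells and 100% = cells with positive control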
# MITF inh: blocks human microphthalmia-associated transcription factor; actives 0.91% (n = 650,000); O75030; AID 1259374; inhibition, % at 2.6 µM; AlphaScreen MITF homodimerization, bead proximity signal; in the data active = inhibition above about 50%;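 also: 0% = vehicle wells with protein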
# FBW7 activator: activators of human E3 ligase FBW7; Q969H0; AlphaScreen FBW7–phospho-cyclin E peptide binding, activator screen; normalized activity (activation), % at 26.1 µM; actives 0.13% (n = 650,000); AID 1259310; in the data active = normalized activity above about 1.9%;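 also: purified mutant Fbw7 with reduced substrate affinity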
# Target sequence (Q969H0 whole entry, looked up): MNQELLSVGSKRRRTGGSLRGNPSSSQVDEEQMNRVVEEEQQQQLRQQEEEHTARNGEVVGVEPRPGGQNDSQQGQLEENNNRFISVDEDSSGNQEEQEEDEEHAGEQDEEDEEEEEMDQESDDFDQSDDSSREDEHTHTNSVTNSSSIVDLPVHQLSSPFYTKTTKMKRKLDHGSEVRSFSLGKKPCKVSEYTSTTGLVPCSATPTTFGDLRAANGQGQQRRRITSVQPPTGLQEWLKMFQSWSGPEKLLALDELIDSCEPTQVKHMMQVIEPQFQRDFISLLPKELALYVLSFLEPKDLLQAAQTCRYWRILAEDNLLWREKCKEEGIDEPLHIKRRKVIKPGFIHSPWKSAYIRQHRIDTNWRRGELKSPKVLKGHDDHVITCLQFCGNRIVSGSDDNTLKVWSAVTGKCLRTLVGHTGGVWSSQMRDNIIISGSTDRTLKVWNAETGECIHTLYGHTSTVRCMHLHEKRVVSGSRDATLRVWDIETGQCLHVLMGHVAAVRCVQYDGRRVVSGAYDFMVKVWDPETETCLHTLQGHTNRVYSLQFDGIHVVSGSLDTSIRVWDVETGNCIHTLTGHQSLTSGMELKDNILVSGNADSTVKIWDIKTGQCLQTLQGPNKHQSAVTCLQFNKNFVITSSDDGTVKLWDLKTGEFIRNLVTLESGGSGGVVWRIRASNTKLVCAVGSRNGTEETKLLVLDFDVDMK
# TEAD-YAP inh: TEAD-YAP interaction inhibition; actives 1.4% (n = 640,000); HEK-TIYL cells, TEAD-Gal4/YAP UAS-luciferase luminescence; inhibition, % at 9.12 µM; in the data active = inhibition above about 32%;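 also: 0% = median of test compound wells and 100% = reference inhibitor wells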
# An asterisk follows results filed as active. In the library only some 3.5% were active in any assay of this set; here they are far more common.
SMILES,GPR151 ag,MITF inh,FBW7 activator,TEAD-YAP inh
O=C1CCCN1CCCNc1nc(NC2CC2)c2ncn(-c3ccccc3)c2n1,-2,5,0,42*
O=C(Nc1ccc(N2CCOCC2)cc1)c1ccnc(NCCN2CCOCC2)c1,-1,29,0,8
c1ccc(Oc2nc(NCCN3CCOCC3)nc(Oc3ccccc3)n2)cc1,1,1,0,0
O=C(Cc1cccc2ccccc12)Nc1nnc(-c2ccc3c(c2)OCCO3)o1,0,6,0,1
Cc1cc(Cl)c(OCCCN2CCNCC2)c(Br)c1,2,47,0,1
Cc1ccc(Nc2nc(-c3cccs3)cs2)nc1,-3,4,0,56*
COc1cc(Nc2cc(C)nc(-c3ccc(N4CCOCC4)nc3)n2)cc(OC)c1OC,0,14,0,7
COc1ccc(-c2nnc(SCC(=O)c3ccc[nH]3)o2)cc1,-4,-5,0,39*
COc1cc(/C=N\n2cnnc2)cc(Cl)c1OCC#N,-1,16,0,-1
Cc1cccc(C(=O)Nc2snc(Cl)c2C#N)c1,0,0,0,39*
Cc1ccc(NC(=O)C(C)N2Cc3ccccc3C2=O)nc1 (stereo unspecified),-1,5,0,82*
CCOC(=O)Cn1cc(/C=C2/C(=O)N(c3cccc(C(=O)O)c3)N=C2C)c2ccccc21,1,51*,0,-3
Cc1ccc(S(=O)(=O)N(CC(=O)NCc2ccc3c(c2)OCO3)C2CCCCC2)cc1,3,13,0,9
O=C(Nc1ccc(N2CCCCC2)cc1)c1ccccc1F,-7,8,0,70*
COc1ccc([C@@H]2CCN(C(=O)Cc3ccccc3F)C[C@H]2O)cc1,1,-2,0,-3
O=C(O)c1cccc(COc2cccc(Cl)c2)c1,-13,10,0,-37
Nn1c(SCC(=O)N2CCCC2)nnc1-c1ccc(Cl)cc1Cl,-1,-9,0,-4
N#CCSc1ccc2nnc(-c3ccncc3)n2n1,-1,3,0,40*
CC1CCC(C(C)C)C(OC(=O)Cn2c(-c3ccc(Cl)cc3)[n+](C)c3ccccc32)C1 (stereo unspecified),4,-3,0,45*
COc1ccc(CC(=O)Nc2ccc3c(c2)OCCO3)cc1OC,0,11,0,1
COc1ccc(C(=O)NC(=S)Nc2cccc(OC)c2)cc1,0,-16,0,-56
O=C1NC2(CCN(Cc3cccc4cccnc34)CC2)Oc2ccccc21,0,-7,0,-6
CCC(C)OC(=O)C1=C(C)NC2=C(C(=O)CC(c3ccccc3)C2)C1c1cccc2ccccc12 (stereo unspecified),0,6,2.2*,9
COC(=O)CSC1=C(C#N)C(c2ccccc2C)CC(=O)N1 (stereo unspecified),-1,-9,0,7
O=S(=O)(c1cccc2nonc12)N1CCCC1c1ccc(F)cc1 (stereo unspecified),-1,14,0,6
SMILES,GPR151 ag,MITF inh,FBW7 activator,TEAD-YAP inh
c1ccc(CNc2ncnc3ccccc23)cc1,0,-11,0,51*
C(=N\Nc1ccc2ccccc2n1)/c1cccs1,-2,1,0,60*
COc1ccccc1CN1CCN(C(=O)c2cccs2)CC1,-1,36,0,-3
N[C@@H](Cc1ccccc1)c1nc2ccc(-c3cn[nH]c3)cc2c(=O)[nH]1,4,14,-1,75*
COc1ccc(N/C(=N\S(=O)(=O)c2cccs2)c2ccccc2Cl)cn1,-2,9,1,-8
CC1CCc2cc(F)cc3c(O)c(C(=O)Nc4ccccn4)c(=O)n1c23 (stereo unspecified),0,8,2.0*,10
COc1ccc(CN2CCN(C3CCCC(C)C3)CC2)c(OC)c1 (stereo unspecified),0,33,0,6
CCc1ccccc1NC(=O)c1ccc(NCc2ccccc2OC)c([N+](=O)[O-])c1,0,4,0,43*
Clc1ccccc1N1CCN(Cc2ccco2)CC1,0,2,0,0
COc1ccccc1NC(=O)c1sc2nc(C)nc(N3CCOCC3)c2c1C,-1,2,0,7
COc1ccc(NC(=O)c2cnc(N3CCN(c4ccccn4)CC3)c3ccccc23)cc1Cl,-1,-3,0,19
O=C(Nc1ccccc1F)c1cc(F)ccc1[N+](=O)[O-],0,10,0,56*
COc1cc(Br)c(C2C(C(=O)OCCOc3ccccc3)=C(C)NC3=C2C(=O)CC(C)(C)C3)cc1OC (stereo unspecified),0,0,0,-3
O=C(NCCc1ccccc1)c1ccc2c(c1)NC(=O)c1ccccc1S2,0,-1,0,53*
COc1ccc(C(NC(C)=O)c2ccc3cccnc3c2O)cc1 (stereo unspecified),0,48,-2,86*
CC(C)n1cnc2c(NCc3nc4ccccc4[nH]3)nc(-c3ccc(C(=O)NC4CC4)cc3)nc21,-1,18,0,78*
Cc1ccc(C2=NNC(c3ccc(O)cc3O)S2)cc1 (stereo unspecified),-1,10,1,80*
Cc1ccccc1C1CC(=O)Nc2ccc3ccccc3c21 (stereo unspecified),-2,1,0,38*
Cc1ccc(/C=c2\sc3nc4ccccc4n3c2=O)s1,-1,-5,0,54*
C=CCn1c2cc(C)sc2c2cnn(CC(=O)NC(C)C)c(=O)c21,0,19,0,-1
COc1cccc(NC(=O)c2ccc(C)cc2Cl)c1,-3,13,0,67*
CCc1nnc2n1N=C(c1ccc(OC)c(OC)c1)CS2,0,-13,0,-28
COc1ccc(-c2cc(Nc3ccc(NC(C)=O)cc3)nc(N)n2)cn1,-1,-6,0,-13
Cc1ccccc1C=Nc1ccccc1C(N)=O,0,-14,0,49*
CC(=O)Nc1ccccc1NS(=O)(=O)c1ccc2ccccc2c1,1,9,1,53*
SMILES,GPR151 ag,MITF inh,FBW7 activator,TEAD-YAP inh
CC(=O)Nc1ccc(Nc2cc(C)nc(Nc3ccc4ncccc4c3)n2)cc1,1,10,0,27
Nc1nc(NCCO)cc(Nc2ccncn2)n1,1,4,0,-9
CC(C)CC(=O)Nc1ccc2nn(-c3ccccc3)nc2c1,-1,10,3.0*,-49
O=C(Nc1ccc2c(c1)OCO2)N1CCC(c2nnc(C3CC3)s2)CC1,0,-15,2.6*,-23
CCc1ccc(NC(=O)C(=O)N/N=C(\C)CC(=O)NCc2ccco2)cc1,0,2,0,-10
O=C(CN1CCCC(c2ncncc2-c2ccncc2)C1)N1CCc2ccccc21 (stereo unspecified),0,18,0,-2
CCCNc1nc(Nc2ncccn2)nc2c1ncn2-c1ccsc1,2,-3,0,19
CCc1ccc(NC(=O)Cn2cnc3c2c(=O)n(C)c(=O)n3C)cc1,3,12,1,14
CCCc1ccc(Oc2cn[nH]c2-c2ccc(O)cc2O)cc1,0,3,0,65*
Cc1cc(C(=O)COC(=O)c2cccs2)c(C)n1Cc1cccs1,-1,14,0,53*
CCC(=O)Nc1ccc(-c2nc3ccccc3s2)cc1,-8,20,0,84*
